hcDAF12 agonist: activates DAF-12 receptor from parasite H. contortus; HEK293 hcDAF-12 lit1-tk-luc reporter, luminescence; 0% DMSO, 100% Δ7-dafachronic acid; activation, % at 6.8 µM; 1.4% of 370,000 active;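 active means activation above the mean of all tested compounds plus 3 SD, cut at about 5.5% in these data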
DAX1 inh-1: inhibits human nuclear receptor DAX1. inhibition, % at 6.75 µM. P51843. HEK293 Gal4-DAX1 luciferase reporter, luminescence. AID 504766. 0.99% of 340,000 active;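 active means inhibition above the mean over all tested compounds plus 3 SD, cut at about 4.2% in these data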;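 further: inhibition shows as a rise in luminescence from relieved DAX1 repression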
Wee1 stabilizer: blocks degradation of human Wee1 kinase; P30291; AID 1321; HeLa Luc-Wee1K328M stability, luciferase luminescence; 100% = proteasome inhibitor MG132 effect; reporter increase, % at 5 µM; 1.2% of 220,000 active;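 active means activation above the mean of all tested compounds plus 3 SD, set per screening run, cut at about 8.8% in these data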;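 further: cells exposed to compound for 20 h before luminescence read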
Target sequence (P30291 whole entry K328M): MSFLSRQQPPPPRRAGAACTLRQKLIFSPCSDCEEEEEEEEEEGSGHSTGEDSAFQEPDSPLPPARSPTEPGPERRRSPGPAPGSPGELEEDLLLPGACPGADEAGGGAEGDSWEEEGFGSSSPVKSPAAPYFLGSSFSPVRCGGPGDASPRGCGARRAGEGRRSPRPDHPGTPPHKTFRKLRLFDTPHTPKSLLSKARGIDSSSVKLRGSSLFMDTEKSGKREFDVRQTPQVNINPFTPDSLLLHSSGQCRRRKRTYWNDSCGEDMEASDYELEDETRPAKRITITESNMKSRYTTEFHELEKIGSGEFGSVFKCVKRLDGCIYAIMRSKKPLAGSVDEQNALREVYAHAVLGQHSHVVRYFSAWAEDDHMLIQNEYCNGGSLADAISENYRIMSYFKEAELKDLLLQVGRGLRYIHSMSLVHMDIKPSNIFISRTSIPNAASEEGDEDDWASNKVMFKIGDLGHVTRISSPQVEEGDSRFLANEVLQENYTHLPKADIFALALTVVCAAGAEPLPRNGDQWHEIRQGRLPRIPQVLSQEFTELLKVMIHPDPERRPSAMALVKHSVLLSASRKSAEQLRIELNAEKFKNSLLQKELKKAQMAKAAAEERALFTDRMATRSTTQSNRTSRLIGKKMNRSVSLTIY
hgDAF-12 ag: activates the H. glycines DAF-12 receptor ligand-binding domain; AID 687014; HEK293 GAL4-hgDAF12 UAS-luciferase reporter, agonist luminescence; normalized to butyrate control; 1.8% of 370,000 active; activation, % at 6.8 µM;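 active means activation above a cutoff set at the mean of all screened compounds plus 3 SD, cut at about 10% in these data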
DAX1 inh-2: blocks DAX1 repression of SF-1 activated StAR promoter | HEK293T StAR-luciferase reporter, SF-1/DAX-1 repression relief | inhibition, % at 6.8 µM | 1.1% of 370,000 active | AID 652010;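 active means inhibition above the mean over all tested compounds plus 3 SD, cut at about 3.6% in these data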;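 further: higher inhibition means more luminescence from relief of DAX-1 repression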
ssDAF-12 act: S. stercoralis DAF-12 activation, primary screen; HEK293 ssDAF-12/GRIP1 lit1-tk-luc reporter, luminescence; % of 3 µM dafachronic acid response; 1% of 370,000 active; AID 652126; activation, % at 6.8 µM;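 active means activation above the mean over all tested compounds plus 3 SD, cut at about 0.9% in these data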
DAX1 inh confirm: NR0B1 (human) inhibition, confirmation | shares compounds with DAX1 inh-2 | HEK293T StAR-promoter luciferase reporter, SF-1/DAX-1 repression | inhibition, % at 6.8 µM | 87% of 2,400 active | AID 652134;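 active means inhibition above the average of every tested compound plus 3 SD, cut at about 3.8% in these data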;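 further: active compounds raise luminescence by relieving repression of the StAR reporter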
SF1 AF2mut Luc: nonselective inhibitor or artifact in SF-1 mutant DAX1 counter-screen | shares compounds with DAX1 inh-2 | 78% of 2,400 active | inhibition, % at 6.8 µM | HEK293 StAR-luciferase, SF-1 AF2 mutant, luminescence;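 active means inhibition above the mean of all tested compounds plus 3 SD, cut at about 3% in these data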
LXRb hcDAF ctr: counter-screen for hcDAF-12 agonists: agonists of human LXR-beta. activation, % at 6.8 µM. 3,400 tested, under 10 active. HEK293 Gal4-LXR tk-luc reporter, luminescence, 24 h; normalized: DMSO 0%, positive control 100%. shares compounds with hcDAF12 agonist;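 active means mean percent activation of the reporter above a cutoff set as the average over tested compounds plus their standard deviation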
hcDAF12 conf: confirmation of H. contortus DAF-12 agonists | shares compounds with hcDAF12 agonist | HEK293 hcDAF-12 lit1-tk-luc reporter, luminescence; % of Δ7-dafachronic acid response | activation, % at 6.8 µM | 61% of 3,400 active | AID 743032;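 active means mean activation across triplicate tests above the threshold derived from the earlier primary screen, cut at about 5.5% in these data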
hgDAF12 conf: confirmation of H. glycines DAF-12 agonists | shares compounds with hgDAF-12 ag | 80% of 3,300 active | HEK293 GAL4-hgDAF12 luciferase reporter, agonist mode; percent of butyrate response | activation, % at 6.8 µM;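 active means mean activation over triplicate wells above the hit cutoff derived from the earlier primary screen, cut at about 11% in these data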
LXRb DAF12 ctr: LXR-beta agonism as DAF-12 counter-screen. shares compounds with hgDAF-12 ag. 3,300 tested, under 10 active. HEK293 Gal4-LXR luciferase reporter, 24 h. activation, % at 6.8 µM;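 active means mean activation of the triplicate above a set limit carried over from the primary screen, none filed active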
A number is an active result; . = inactive; / = no result shown. Only some compounds are listed: those with a hit (about 4.6% of all), similar ones and a draw of the others.

SMILES | hcDAF12 agonist | DAX1 inh-1 | Wee1 stabilizer | hgDAF-12 ag | DAX1 inh-2 | ssDAF-12 act | DAX1 inh confirm | SF1 AF2mut Luc | hgDAF12 conf | LXRb DAF12 ctr | others
CC(=O)CSc1nc2cc3c(cc2cc1C#N)OCCO3 | 12 | . | . | 27 | 7.9 | . | 14 | 4.9 | 19 | . | LXRb hcDAF ctr=.;hcDAF12 conf=10
CCc1ccc(-c2ccc(SCC(=O)Nc3nnc(C)s3)nn2)cc1 | 7.6 | . | . | 21 | 6.0 | . | 10 | 7.8 | 16 | . | LXRb hcDAF ctr=.;hcDAF12 conf=6.0
COc1ccc(CN2CCN(Cc3cc4ccccc4o3)CC2CCO)cc1C (configuration not stated) | . | . | / | . | . | . | / | / | / | /
Cc1nc2sc(-c3ccccc3)cc2c(=O)n1N | 6.7 | . | . | 17 | 4.7 | . | 4.6 | . | . | . | LXRb hcDAF ctr=.;hcDAF12 conf=.
c1ccc2sc(N3CCCCC3)nc2c1 | . | . | / | 13 | 7.8 | . | 9.7 | 6.5 | 15 | .
O=C1C(=Cc2ccc(F)cc2)Cc2ccccc21 | . | / | / | . | . | . | / | / | / | /
COc1ccc(/C=C/C2=CC(C)(C)NC(=S)N2)cc1OC | . | . | . | . | . | . | / | / | / | /
Cc1cccc(Nc2nc(-c3ccc(O)c(O)c3)cs2)n1 | . | . | / | . | . | . | / | / | / | /
Cc1cc(C)n2c(NC3CCCC3)c(-c3cc4ccccc4o3)nc2n1 | . | / | / | 17 | 5.3 | 1.2 | 4.2 | . | . | .
COCCCN1C(=O)C(CC(=O)NC2CCCCC2)CC(C(=O)N(C)C)=C1C (configuration not stated) | . | . | / | . | . | . | / | / | / | /
CCOC(=O)[C@]12CCCC=C1N(Cc1ccc(OC)cc1)C(=O)[C@@H]2CC(=O)NCCCOC | . | / | / | . | . | . | / | / | / | /
Nc1cccc(-c2cn3cc(C(F)(F)F)cc(Cl)c3n2)c1 | 12 | . | . | 14 | 5.3 | 2.1 | 13 | 7.6 | 18 | . | LXRb hcDAF ctr=.;hcDAF12 conf=9.1
CN(C(=O)COC(=O)C1COc2ccccc2O1)c1c(N)n(Cc2ccccc2)c(=O)[nH]c1=O (configuration not stated) | . | . | / | . | . | . | / | / | / | /
O=C(Nc1ccc(SC(F)(F)F)cc1)c1ccccn1 | 8.4 | . | . | 22 | 6.1 | 1.1 | 15 | . | 20 | . | LXRb hcDAF ctr=.;hcDAF12 conf=11
Cc1ccc(S(=O)(=O)N2CCN(C(=O)CN3C(=O)CNC3=O)CC2)cc1 | . | . | / | . | . | . | / | / | / | /
O=S1(=O)CCN(Cc2cccnc2)CC1 | . | . | / | . | . | . | / | / | / | /
CC(=O)NC(c1ccccc1)c1nc(-c2cccnc2)cs1 (configuration not stated) | . | / | / | . | . | . | / | / | / | /
COc1ccc(S[C@]2(C(=O)NC(C)C)CC(=O)N[C@@H]2c2ccc(OC)cc2)cc1 | . | / | / | . | . | . | / | / | / | /
O/N=C/c1ccn(-c2ccc(Br)cc2)c1 | . | 4.5 | . | 14 | 5.6 | . | 5.9 | . | . | .
O=c1cc(-c2ccccc2)nc2c(Cl)cc(Cl)cn12 | . | . | / | . | . | . | / | / | / | /
COc1ccccc1NC(=S)N/N=C/c1cccc(C)c1 | . | . | . | . | . | . | / | / | / | /
O=C(O)c1ccc(/C=N/Nc2ccc(F)cc2F)cc1 | 9.8 | . | . | 21 | 12 | 2.5 | 20 | 5.5 | 21 | .
O=C(/C=C1\OCc2ccccc21)c1ccccc1 | 9.5 | / | / | 19 | 5.6 | 1.3 | 7.2 | 4.8 | 17 | . | LXRb hcDAF ctr=.;hcDAF12 conf=11
O=C(Nc1nsc(-c2ccccc2)n1)c1cccs1 | . | . | . | 15 | 4.5 | . | 7.9 | 4.5 | 16 | .
COCCN1C[C@@H](CO)O[C@@H](n2cnc3c(NC(C)C)ncnc32)C1 | . | / | / | . | . | . | / | / | / | /
SMILES | hcDAF12 agonist | DAX1 inh-1 | Wee1 stabilizer | hgDAF-12 ag | DAX1 inh-2 | ssDAF-12 act | DAX1 inh confirm | SF1 AF2mut Luc | hgDAF12 conf | LXRb DAF12 ctr | others
O=C(Nc1cccc(F)c1)c1ccc(-n2cncn2)c2ccoc12 | 9.4 | / | / | 17 | 9.0 | . | 16 | 5.4 | 17 | . | LXRb hcDAF ctr=.;hcDAF12 conf=9.5
S=c1nc[nH]c2c1[nH]c1ccccc12 | . | . | . | . | . | . | / | / | / | /
CC(=O)NC1CC2CCCC(C1)N2C(=O)Nc1ccc(Cl)cc1 (configuration not stated) | . | . | / | . | . | . | / | / | / | /
Cc1cccc(-c2cnc(C(O)c3ccc(Cl)cc3C)[nH]2)c1 (configuration not stated) | . | / | / | . | . | . | / | / | / | /
CCSc1ncnc2c1oc1ccccc12 | . | . | . | . | . | . | / | / | / | /
O=C(COC(=O)CN1C(=O)c2ccccc2C1=O)Nc1ccccc1C(F)(F)F | . | . | / | . | . | . | / | / | / | /
Cc1cc2c(cc1C)NC(=O)C(C)CN2 (configuration not stated) | 12 | . | / | 20 | 5.7 | 3.0 | 16 | 7.9 | 14 | . | LXRb hcDAF ctr=.;hcDAF12 conf=11
O=C(CSC(=S)N1CCSCC1)c1ccccc1 | . | . | . | 18 | 5.0 | . | 12 | 6.9 | 19 | .
CC1=CN2C(=N)/C(=C/c3ccc([N+](=O)[O-])o3)C(=O)N=C2S1 | . | . | . | . | . | . | / | / | / | /
CCCN(CC1CC1)C(=O)COC(=O)c1oc2c(F)cccc2c1C | . | . | / | . | . | . | / | / | / | /
COc1cccc(Nc2nc(C(N)Cc3ccccc3)cs2)n1 (configuration not stated) | . | / | / | . | . | . | / | / | / | /
CC1CCN(c2ccc(NC(=O)c3ccc(Br)o3)cc2)CC1 | . | . | / | 20 | 14 | . | 11 | 9.6 | 18 | .
